Consider 14 compounds from PubChem BioAssay.

Test [1] in a line: inhibitors of TNFa-induced NFkB p65 translocation, primary screen, imaging, HUVEC, MLSMR starter and 10KST1 sets (AID 438;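 active = inhibition above 20% together with a positive visual image hit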;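 note: compound added about 3h40 before a 20 min TNFalpha stimulation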;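 for inhibition: signal is the nuclear over cytoplasmic p65 intensity ratio per well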). The conditions noted are these: HUVEC TNFa-induced p65 nuclear translocation; cell count: measured here: nuclei count (cytotoxicity indicator), at 2.08 µM; inhibition: at 2 µM, stronger effect = higher value, 0% TNFa-plus-vehicle, 100% no-TNFa wells.
Test [2] in a line: reduction of polyQ htt aggregates in cells – imaging, exon1htt(103Q)mCFP cells, high-content imaging, primary screen (AID 483;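 active = visual image review flags a hit and inhibition of aggregation exceeds 20%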;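 note: compound exposure lasted 3 days before fixation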;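 for nuclei count: percent of the per-plate median nuclei count of sample wells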). The conditions noted are these: exon1htt(103Q)mCFP cell line, aggregate imaging, at 2 µM; inhibition of aggregation: stronger effect = higher value; nuclei count: measured here: cell count, toxicity.
Test [3] is described as follows: endothelial E-selectin expression blockers – imaging, HUVEC, immunofluorescence, MLSMR starter and 10KST1 sets, primary screen (AID 487;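 active = visually confirmed hit in the image check and inhibition above 20%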;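 for inhibition: signal is fraction of cell area covered by stained E-selectin grains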;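 for nuclei count: 100% = median nuclei count of all wells on the same plate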). The following applies: HUVEC TNFalpha-induced E-selectin immunofluorescence imaging, at 2 µM; inhibition: stronger effect = higher value; nuclei count: measured here: cell number, toxicity.
In test [4] the target is Voltage-gated potassium channel subunit beta-2 (Rattus norvegicus) (UniProt P62483). The test can be described thus: inhibitors of rat Kvbeta2 reductase activity – biochemical, NADPH fluorescence, primary screen (AID 622;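 active = fluorescence slope higher than the sample average by over 3 SD, cut at about -0.22 in these data, passing the limit was not always enough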;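 note: slope of raw intensity against log time taken from 70 to 1610 s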). The following applies: recombinant KvBeta, 4-cyanobenzaldehyde reduction, at 10 µM, stronger effect = higher value.
For test [5] the target is unchanged. The experiment in a line: enhancers of rat Kvbeta2 NADPH turnover – biochemical, NADPH fluorescence, primary screen (AID 623).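 Note: fluorescence intensity change per second fitted from 20 to 320 s.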 The following applies: Recombinant KvBeta, NADPH fluorescence decrease slope, 10 min; at 10 µM; stronger effect = lower value.
In test [6] the target is Alpha-2C adrenergic receptor (Homo sapiens) (UniProt P18825). The test can be described thus: compounds altering alpha2C-coupled GIRK flux – cell-based, HEK293 alpha2C/GIRK1/2, thallium flux, primary screen (AID 624;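 active = fluorescence slope after compound addition differing from the mean of all screened samples at 99.7% confidence, in either direction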;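 note: slope of fluorescence ratio to pre-addition baseline per second over 15 to 24 s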). The following applies: thallium flux BTC fluorescence, at 10 µM, actives lie on both sides.
A short description of test [7]: blockers of RIG-like receptor reporter activation – cell-based, Sendai virus stimulus, luciferase, 10K MLSCN set, TLR/RLR signaling modifier project, primary screen (AID 602276;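 active = inhibition at or above 50% at 10 µM; inactive = inhibition below 50%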;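 note: firefly luciferase from ISG56 promoter only with Renilla not read in this screen; 0% = Sendai virus plus DMSO and 100% = medium plus DMSO without virus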). The conditions noted are these: HEK293 RL24 IRF3 luciferase reporter, at 10 µM, stronger effect = higher value. (In a reporter assay the amount or activity of a reporter protein is the signal.)
The nature of test [8]: TLR3 IRF3 reporter activation blockers – cell-based, poly I:C stimulus, luciferase, 10K MLSCN set, primary screen (AID 602277;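 active = inhibition of the reporter signal at or above 50%; inactive = inhibition below 50%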). The conditions noted are these: HEK293-TLR3 RL24 IRF3 luciferase reporter, at 10 µM, stronger effect = higher value.

Active and inactive are the calls of the source.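 Rule for the calls, unless noted: active = NADPH fluorescence slope more negative than the mean of all samples by about 3 SD, 99.7% confidence; inactive = the rest.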

Sequence of Voltage-gated potassium channel subunit beta-2 (Rattus norvegicus) (P62483 whole entry, looked up): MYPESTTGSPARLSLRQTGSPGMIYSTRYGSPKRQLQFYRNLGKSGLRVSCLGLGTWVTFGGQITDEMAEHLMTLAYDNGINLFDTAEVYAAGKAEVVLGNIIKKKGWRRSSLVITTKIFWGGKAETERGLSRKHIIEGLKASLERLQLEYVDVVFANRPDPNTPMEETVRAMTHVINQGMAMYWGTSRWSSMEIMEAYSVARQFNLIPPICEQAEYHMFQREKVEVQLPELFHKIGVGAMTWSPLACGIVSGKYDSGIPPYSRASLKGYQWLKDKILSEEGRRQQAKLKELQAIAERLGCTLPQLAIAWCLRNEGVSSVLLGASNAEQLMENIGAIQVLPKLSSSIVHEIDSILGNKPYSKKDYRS
Sequence of Alpha-2C adrenergic receptor (Homo sapiens) (P18825 whole entry, looked up): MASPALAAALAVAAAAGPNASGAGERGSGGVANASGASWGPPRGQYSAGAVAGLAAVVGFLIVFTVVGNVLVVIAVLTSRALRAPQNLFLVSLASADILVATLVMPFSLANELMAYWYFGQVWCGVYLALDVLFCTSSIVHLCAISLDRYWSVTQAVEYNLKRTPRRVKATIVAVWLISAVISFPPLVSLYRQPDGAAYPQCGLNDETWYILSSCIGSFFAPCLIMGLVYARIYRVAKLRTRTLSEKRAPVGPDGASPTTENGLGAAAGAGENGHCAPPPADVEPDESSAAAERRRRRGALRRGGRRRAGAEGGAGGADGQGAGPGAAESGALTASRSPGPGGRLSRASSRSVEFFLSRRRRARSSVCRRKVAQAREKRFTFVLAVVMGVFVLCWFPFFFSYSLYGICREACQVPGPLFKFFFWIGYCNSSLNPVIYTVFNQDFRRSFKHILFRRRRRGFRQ

For the compound `CCOC(=O)N1CCC(N2C(=O)c3ccccc3C2Nc2ccc3c(C)cc(=O)oc3c2)CC1` (centres undefined), the cell count in test [1] amounted to 654. The inhibition is 2.3% (inactive) in test [1], -65.6% (inactive) in test [3], 14.2% (inactive) in test [7] and 18% (inactive) in test [8]. The inhibition of aggregation in test [2] is -19.4% (inactive). Also, the nuclei count in test [2] came out at 101%; in test [3] it was 121%. The fluorescence slope in test [4] was -0.0451 (active). The NADPH fluorescence slope in test [5] is -9.7e-08 (inactive). Also, the slope in test [6] is 0.00764 (inactive).
In the case of `CCC(C)NC(=O)c1ccccc1NC(=O)C(C)N(c1ccccc1)S(C)(=O)=O` (centres undefined), in test [1], the cell count came to 643. For the same compound, the inhibition in test [1] is 3.1% (inactive); in test [3] it was -7% (inactive); in test [7] it was 5.01% (inactive); in test [8], 28.8% (inactive). The inhibition of aggregation in test [2] was 5% (inactive). Further, the figures for the nuclei count in test [2] and in test [3] were 108% and 99.9%, respectively. The fluorescence slope in test [4] is -0.479 (inactive). Also, the NADPH fluorescence slope in test [5] is 8.2e-06 (inactive). In test [6], the slope was 0.00595 (inactive).
As for `O=C(CCN1C(=O)c2ccccc2C1=O)N1CCN(C(=O)c2ccccc2)CC1`, the cell count in test [1] came out at 548. Moreover, the inhibition was 2.5% (inactive) in test [1], -145% (inactive) in test [3], 9.17% (inactive) in test [7] and 19.5% (inactive) in test [8]. For the same compound, in test [2], the inhibition of aggregation is 7.3% (inactive). The nuclei count came out at 98.2% in test [2] and 118% in test [3]. In addition, the fluorescence slope in test [4] was -0.491 (inactive). In addition, the NADPH fluorescence slope in test [5] is -4.1e-05 (inactive). Also, the slope in test [6] was 0.00673 (inactive).
As to `Cc1occc1-c1nc(-c2ccncc2)no1`, in test [1], the cell count was 706. The inhibition in test [1] is 7.3% (inactive); in test [3], -46.6% (inactive); in test [7], -46.9% (inactive); in test [8], -90.8% (inactive). In addition, the inhibition of aggregation in test [2] is 6% (inactive). Further, the results for the nuclei count in test [2] and in test [3] were 95.3% and 126%, respectively. Moreover, in test [4], the fluorescence slope was -0.523 (inactive). Besides, the NADPH fluorescence slope in test [5] is 1.8e-05 (inactive). For the same compound, the slope in test [6] is 0.00583 (inactive).
For the compound `Cc1cc(C)c2c(=O)n(CC(=O)NCCCN3CCOCC3)sc2n1`, in test [1], the cell count was determined as 594. The inhibition in test [1] was 8.2% (inactive); in test [3] it was 36.7% (inactive); in test [7], 10.4% (inactive); in test [8], 40.4% (inactive). In addition, the inhibition of aggregation in test [2] is 1.1% (inactive). In addition, the nuclei count in test [2] came to 118%; in test [3], 106%. In addition, the fluorescence slope in test [4] was -0.548 (inactive). Moreover, the NADPH fluorescence slope in test [5] is -3.1e-05 (inactive). Moreover, the slope in test [6] is 0.00687 (inactive).
In the case of `O=C(NC12CC3CC(CC(C3)C1)C2)c1cncc(O)c1`, in test [1], the cell count was 708. Further, the inhibition in test [1] was 13.5% (inactive); in test [3], -200% (inactive); in test [7] it was 7.2% (inactive); in test [8], 26.8% (inactive). For the same compound, the inhibition of aggregation in test [2] was -6.2% (inactive). The figures for the nuclei count in test [2] and in test [3] were 102% and 128%, respectively. The fluorescence slope in test [4] is -0.608 (inactive). The NADPH fluorescence slope in test [5] is 5e-06 (inactive). Besides, the slope in test [6] is 0.0069 (inactive).
`O=C(Nc1ccc(OC(=O)c2ccco2)cc1)c1ccco1`: the cell count in test [1] worked out at 239. Also, the inhibition was -2.2% (inactive) in test [1], 10.8% (inactive) in test [3], 4.1% (inactive) in test [7] and -1.78% (inactive) in test [8]. Also, the inhibition of aggregation in test [2] was -7.4% (inactive). Also, the nuclei count in test [2] was determined as 92%; in test [3], 101%. Moreover, the fluorescence slope in test [4] is -0.442 (inactive). The NADPH fluorescence slope in test [5] is -1e-05 (inactive). Also, the slope in test [6] is 0.00563 (inactive).
As for `CC(C)Cn1c(N)c(C(=O)NCCN2CCOCC2)c2nc3ccccc3nc21`, the cell count in test [1] was 440. Moreover, the inhibition in test [1] was -2.8% (inactive); in test [3], -37.1% (inactive); in test [7], 19.1% (inactive); in test [8], 19.8% (inactive). Moreover, in test [2], the inhibition of aggregation is -15.6% (inactive). The results for the nuclei count in test [2] and in test [3] were 101% and 81.3%, respectively. The fluorescence slope in test [4] is -0.0147 (inactive). Further, the NADPH fluorescence slope in test [5] is -9e-06 (inactive). Besides, the slope in test [6] was 0.00559 (inactive).
As to `O=C(Nc1ncc(Cc2ccccc2)s1)C1CCCO1` (centres undefined), the cell count in test [1] worked out at 455. Moreover, the inhibition was -3.3% (inactive) in test [1], -1.5% (inactive) in test [3], -58.5% (inactive) in test [7] and -150% (inactive) in test [8]. Moreover, the inhibition of aggregation in test [2] was 11% (inactive). In addition, the nuclei count amounted to 109% in test [2] and 96.3% in test [3]. The fluorescence slope in test [4] is -0.563 (inactive). Further, the NADPH fluorescence slope in test [5] is -1.3e-05 (inactive). Moreover, the slope in test [6] was 0.00728 (inactive).
Take `COC(=O)c1cccc(NC(=O)CSc2nnc(COc3ccccc3)n2C)c1`: the cell count in test [1] came to 671. Moreover, the inhibition in test [1] is -5.4% (inactive); in test [3], -88% (inactive); in test [7] it was 11.9% (inactive); in test [8], 14% (inactive). Further, in test [2], the inhibition of aggregation is -2.2% (inactive). Further, the nuclei count in test [2] was found to be 101%; in test [3], 135%. In test [4], the fluorescence slope was -0.436 (inactive). Moreover, in test [5], the NADPH fluorescence slope is -4.3e-05 (inactive). In test [6], the slope is 0.00598 (inactive).
For `CN(Cc1ccccc1)C(=O)c1ccccc1NC(=O)c1ccco1`, in test [1], the cell count is 349. Also, the inhibition in test [1] is -9.3% (inactive); in test [3] it was -102% (inactive); in test [7] it was -13.9% (inactive); in test [8], 98.1% (active). For the same compound, the inhibition of aggregation in test [2] was -4.5% (inactive). Also, the values for the nuclei count in test [2] and in test [3] were 86% and 130%, respectively. In test [4], the fluorescence slope is -0.333 (inactive). Moreover, the NADPH fluorescence slope in test [5] was -6e-05 (inactive). In test [6], the slope was 0.00495 (inactive).
On to `CC1(C)CC(=O)C=C(NC2CCS(=O)(=O)C2)C1` (centres undefined), for which the cell count in test [1] turned out to be 624. The inhibition in test [1] was 11.3% (inactive); in test [3], 10.6% (inactive); in test [7], 15.5% (inactive); in test [8] it was 39.3% (inactive). Besides, the inhibition of aggregation in test [2] was 5.8% (inactive). Besides, the results for the nuclei count in test [2] and in test [3] were 59.6% and 100%, respectively. Also, in test [4], the fluorescence slope is -0.561 (inactive). For the same compound, the NADPH fluorescence slope in test [5] was 1.2e-05 (inactive). Moreover, the slope in test [6] was 0.00618 (inactive).
For `C=CCn1c(SC(C)C(=O)NC2(C#N)CCCCC2)nnc1-c1ccc(OC)cc1` (centres undefined), in test [1], the cell count was determined as 612. The inhibition in test [1] is 9.9% (inactive); in test [3] it was -154% (inactive); in test [7] it was 22.5% (inactive); in test [8], 21.6% (inactive). Besides, in test [2], the inhibition of aggregation was 6.2% (inactive). Also, the nuclei count was found to be 95% in test [2] and 94% in test [3]. The fluorescence slope in test [4] is -0.594 (inactive). Also, in test [5], the NADPH fluorescence slope was -3.3e-05 (inactive). Further, the slope in test [6] is 0.00361 (inactive).
For `COc1ccc(-n2c(Cc3cccn3C)nnc2SCC(=O)Nc2ccc(Cl)cc2)cc1`, in test [1], the cell count stood at 678. Also, the inhibition is -5.8% (inactive) in test [1], -22.9% (inactive) in test [3], 11.4% (inactive) in test [7] and 23.2% (inactive) in test [8]. Further, in test [2], the inhibition of aggregation was 8.1% (inactive). Also, the nuclei count is 85% in test [2] and 119% in test [3]. Also, the fluorescence slope in test [4] is -0.567 (inactive). Moreover, the NADPH fluorescence slope in test [5] was -5e-06 (inactive). In test [6], the slope is 0.0052 (inactive).

The term inhibition denotes the change of the read-out against control, counted positive when it falls.
